{"source": "PubChem BioAssay (NCATS)", "note": "Results filed as inconclusive are left out. Values without a mark were called inactive. The source made the active and inactive calls. Calls follow the shape of the dose curve; as a rule, active = well fitted inhibition curve with a large enough effect; inconclusive = small, poorly fitted or top-dose-only effect; inactive = flat fitted curve, though single readings scatter. Bridge positions count the residues as written; N and C are the ends. Square brackets hold non-standard residues; d marks the D form. Peptide text beside a SMILES is read from it. * marks the point of attachment. Ileψ(thiazoline)Cys = CC[C@H](C)[C@H](N)C1=N[C@H](C(=O)*)CS1; d(aIle) = CC[C@H](C)[C@@H](N)C(=O)O; dOrn = NCCC[C@@H](N)C(=O)O"}
{"tested_on": "CP305", "assay": "qHTS profiling for inhibitors of Plasmodium falciparum proliferation (AID 504749); also: nearly all actives have a fitted effect of over 60% in size; also: potency is read from the fitted curve at half-maximal effect;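 as to activity, negative = inhibition: 0% = DMSO vehicle and full inhibition = artemisinin control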", "conditions": "P. falciparum in erythrocytes, SYBR Green DNA, 72 h; series mostly up to 12.8 µM; activity, negative = inhibition: at the top concentration", "procedure,_shortened": "(§1)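 Fluorescence of SYBR Green-bound parasite DNA, read at 485/535 nm, served as the growth measure. Infected erythrocytes were cultured with compound 72 h; artemisinin (0.29 uM) and DMSO wells defined the normalization range.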", "units": {"activity, negative = inhibition": "%"}}
{"smiles": "C[C@@H]1C[C@H]2[C@@H]3C[C@H](F)C4=CC(=O)C=C[C@@]4(C)[C@]3(F)[C@H](O)C[C@]2(C)[C@@]1(O)C(=O)CO", "activity, negative = inhibition": -1.79}
{"smiles": "C[C@H](O)Cn1cnc2c1c(=O)n(C)c(=O)n2C", "activity, negative = inhibition": -3.59}
{"smiles": "CCCCC[C@H](O)/C=C\\[C@@H]1[C@H](O)CC(=O)[C@@H]1CCCCCCC(=O)O", "activity, negative = inhibition": 2.06}
{"smiles": "CC(=C(CCOP(=O)(O)O)SC(=O)c1ccccc1)N(C=O)Cc1cnc(C)nc1N", "activity, negative = inhibition": 1.61}
{"smiles": "NC[C@@H]1O[C@@H](O[C@H]2[C@H](O)[C@H](O[C@@H]3O[C@H](CO)[C@@H](O)[C@H](N)[C@@H]3O)[C@@H](N)C[C@H]2N)[C@H](N)C[C@@H]1O", "activity, negative = inhibition": -0.924}
{"smiles": "CCc1c(C)[nH]c2c1C(=O)[C@H](CN1CCOCC1)CC2", "activity, negative = inhibition": 0.57}
{"smiles": "C=C1c2c(Cl)ccc(O)c2C(O)=C2C(=O)[C@@]3(O)C(O)=C(C(N)=O)C(=O)[C@@H](N(C)C)[C@@H]3[C@@H](O)[C@H]12", "activity, negative = inhibition": -9.61}
{"smiles": "CC[C@H](C)[C@H](N)C1=N[C@H](C(=O)N[C@@H](CC(C)C)C(=O)N[C@@H](CCC(=O)O)C(=O)N[C@@H](C(=O)N[C@H]2CCCCNC(=O)[C@@H](CC(N)=O)NC(=O)[C@@H](CC(=O)O)NC(=O)[C@@H](Cc3cnc[nH]3)NC(=O)[C@@H](Cc3ccccc3)NC(=O)[C@@H]([C@@H](C)CC)NC(=O)[C@@H](CCCN)NC2=O)[C@@H](C)CC)CS1", "note": "({Ileψ(thiazoline)Cys}-LE[d(aIle)]K[dOrn][d(aIle)][dF][dH][dD][dN]; lactam 4-C)", "activity, negative = inhibition": 2.54}
{"smiles": "O=C(N/N=C\\c1ccc([N+](=O)[O-])o1)c1ccc(O)cc1", "Potency": "2.56 µM (active)"}
{"smiles": "CCOC(=O)O[C@@H](C)OC(=O)[C@@H]1N2C(=O)[C@@H](NC(=O)[C@@H](N)c3ccccc3)[C@H]2SC1(C)C", "activity, negative = inhibition": 4.52}
{"smiles": "Cc1cccc(CN2CCN([C@@H](c3ccccc3)c3ccc(Cl)cc3)CC2)c1", "activity, negative = inhibition": -24.6}
{"smiles": "Cc1ccsc1/C=C\\C1=NCCCN1C", "activity, negative = inhibition": -1.4}
{"smiles": "O=C(O)COCCN1CCN([C@@H](c2ccccc2)c2ccc(Cl)cc2)CC1", "activity, negative = inhibition": 0.574}
{"smiles": "C#C[C@]1(O)CC[C@@H]2[C@H]3CCC4=CCCC[C@@H]4[C@@H]3CC[C@@]21C", "activity, negative = inhibition": 0.213}
{"smiles": "CC1(C)[C@@H](OC(=O)CCC(=O)O)CC[C@@]2(C)[C@H]1CC[C@@]1(C)[C@H]2C(=O)C=C2[C@H]3C[C@](C)(C(=O)O)CC[C@]3(C)CC[C@@]21C", "activity, negative = inhibition": 0.288}
{"smiles": "C[C@H](CCC(=O)O)[C@H]1CC[C@@H]2[C@@H]3[C@@H](O)C[C@H]4C[C@@H](O)CC[C@@]4(C)[C@H]3CC[C@@]21C", "activity, negative = inhibition": 0.32}
{"smiles": "CN1CCO[C@H](c2ccccc2)c2ccccc2C1", "activity, negative = inhibition": -15.6}
{"tested_on": "CP315", "assay": "qHTS profiling for inhibitors of Plasmodium falciparum proliferation (AID 504749); also: nearly all actives have a fitted effect of over 60% in size; also: potency is read from the fitted curve at half-maximal effect;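 as to activity, negative = inhibition: 0% = DMSO vehicle and full inhibition = artemisinin control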", "conditions": "P. falciparum in erythrocytes, SYBR Green DNA, 72 h; series mostly up to 12.8 µM; activity, negative = inhibition: at the top concentration", "procedure,_shortened": "as §1", "units": {"activity, negative = inhibition": "%"}}
{"smiles": "C[C@@H]1C[C@H]2[C@@H]3C[C@H](F)C4=CC(=O)C=C[C@@]4(C)[C@]3(F)[C@H](O)C[C@]2(C)[C@@]1(O)C(=O)CO", "activity, negative = inhibition": 0.132}
{"smiles": "C[C@H](O)Cn1cnc2c1c(=O)n(C)c(=O)n2C", "activity, negative = inhibition": -1.12}
{"smiles": "CCCCC[C@H](O)/C=C\\[C@@H]1[C@H](O)CC(=O)[C@@H]1CCCCCCC(=O)O", "activity, negative = inhibition": -1.98}
{"smiles": "CC(=C(CCOP(=O)(O)O)SC(=O)c1ccccc1)N(C=O)Cc1cnc(C)nc1N", "activity, negative = inhibition": -0.28}
{"smiles": "NC[C@@H]1O[C@@H](O[C@H]2[C@H](O)[C@H](O[C@@H]3O[C@H](CO)[C@@H](O)[C@H](N)[C@@H]3O)[C@@H](N)C[C@H]2N)[C@H](N)C[C@@H]1O", "activity, negative = inhibition": 0.194}
{"smiles": "CCc1c(C)[nH]c2c1C(=O)[C@H](CN1CCOCC1)CC2", "activity, negative = inhibition": -2.92}
{"smiles": "C=C1c2c(Cl)ccc(O)c2C(O)=C2C(=O)[C@@]3(O)C(O)=C(C(N)=O)C(=O)[C@@H](N(C)C)[C@@H]3[C@@H](O)[C@H]12", "activity, negative = inhibition": -23.1}
{"smiles": "CCC(=O)OCC(=O)[C@@]1(OC(=O)CC)[C@H](C)C[C@@H]2[C@@H]3[C@H]([C@@H](O)C[C@@]21C)[C@]1(C)C=CC(=O)C=C1C[C@@H]3Cl", "activity, negative = inhibition": -0.0168}
{"smiles": "CC[C@H](C)[C@H](N)C1=N[C@H](C(=O)N[C@@H](CC(C)C)C(=O)N[C@@H](CCC(=O)O)C(=O)N[C@@H](C(=O)N[C@H]2CCCCNC(=O)[C@@H](CC(N)=O)NC(=O)[C@@H](CC(=O)O)NC(=O)[C@@H](Cc3cnc[nH]3)NC(=O)[C@@H](Cc3ccccc3)NC(=O)[C@@H]([C@@H](C)CC)NC(=O)[C@@H](CCCN)NC2=O)[C@@H](C)CC)CS1", "note": "({Ileψ(thiazoline)Cys}-LE[d(aIle)]K[dOrn][d(aIle)][dF][dH][dD][dN]; lactam 4-C)", "activity, negative = inhibition": 2.64}
{"smiles": "O=C(N/N=C\\c1ccc([N+](=O)[O-])o1)c1ccc(O)cc1", "Potency": "5.73 µM (active)"}
{"smiles": "C[C@@H](CNC1CCCCC1)OC(=O)c1ccccc1", "activity, negative = inhibition": -4.63}
{"smiles": "CCOC(=O)O[C@@H](C)OC(=O)[C@@H]1N2C(=O)[C@@H](NC(=O)[C@@H](N)c3ccccc3)[C@H]2SC1(C)C", "activity, negative = inhibition": -1.73}
{"smiles": "Cc1cccc(CN2CCN([C@@H](c3ccccc3)c3ccc(Cl)cc3)CC2)c1", "activity, negative = inhibition": -1.03}
{"smiles": "Cc1ccsc1/C=C\\C1=NCCCN1C", "activity, negative = inhibition": 1.74}
{"smiles": "O=C(O)COCCN1CCN([C@@H](c2ccccc2)c2ccc(Cl)cc2)CC1", "activity, negative = inhibition": -3.3}
{"smiles": "C#C[C@]1(O)CC[C@@H]2[C@H]3CCC4=CCCC[C@@H]4[C@@H]3CC[C@@]21C", "activity, negative = inhibition": 0.568}
{"smiles": "CC1(C)[C@@H](OC(=O)CCC(=O)O)CC[C@@]2(C)[C@H]1CC[C@@]1(C)[C@H]2C(=O)C=C2[C@H]3C[C@](C)(C(=O)O)CC[C@]3(C)CC[C@@]21C", "activity, negative = inhibition": -0.558}
{"smiles": "C[C@H](CCC(=O)O)[C@H]1CC[C@@H]2[C@@H]3[C@@H](O)C[C@H]4C[C@@H](O)CC[C@@]4(C)[C@H]3CC[C@@]21C", "activity, negative = inhibition": -3.11}
{"smiles": "CN1CCO[C@H](c2ccccc2)c2ccccc2C1", "activity, negative = inhibition": -10.7}
